Screens from PubChem.
PGC1a acetyl inh: PGC1a acetylation modulation, inhibitor mode. U2OS PGC1a acetylation, AlphaScreen anti-acetyl-lysine; with virally co-expressed GCN5 acetyltransferase. inhibition, % at 15.6 µM. 0.17% of 350,000 active. AID 651687;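 active means every replicate shows inhibition of at least 40%; inconclusive means mean inhibition at least 40% but some replicate below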
GSIS activator: GLuc luminescence reporter in INS-1E cells, primary screen for activators of glucose-dependent secretion of insulin. INS-1E GLuc reporter insulin secretion, 2-3 h. activation, % at 16.6 µM. 0.61% of 370,000 active. AID 743287;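 active means lowest replicate activation of at least 40%, so every replicate reaches that level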
DENV2 CPE: DENV2-induced cell death inhibition; 1.7% of 350,000 active; CPE inhibition, % at 9.99 µM; DENV2-infected cells, cytopathic effect rescue, plate reader; in the data active means CPE inhibition above about 20%, passing the limit was not always enough; inconclusive means no clear call, values can overlap the other calls; tested in BHK-21 cells
Ecoli rRNA inh: inhibits bacterial ribosomal RNA function over humanized ribosomes; E. coli WT GFP vs humanized-ribosome RFP mutants, fluorescence, 24 h; hits give low values; DMSO median 0, no signal -100; GFP signal change (wild-type ribosome), % (test concentration not listed); 1.6% of 350,000 active; AID 720706;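 active means significant combined selectivity score with lowered wild-type GFP, culture density cut under 30%, mutant RFP and density less affected; inactive means any of these conditions unmet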
ERAP1 inh: ERAP1 (human) enzyme inhibition | Q9NZ08 | recombinant ERAP1, Leu-AMC fluorescence, 60 min | inhibition, % at 10.7 µM | 0.15% of 340,000 active | AID 652197;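 active means mean replicate inhibition of at least 30%, or all replicates individually reaching that 30% level; inactive means mean below 30% and not every replicate reaching it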
Target sequence (Q9NZ08 whole entry, looked up): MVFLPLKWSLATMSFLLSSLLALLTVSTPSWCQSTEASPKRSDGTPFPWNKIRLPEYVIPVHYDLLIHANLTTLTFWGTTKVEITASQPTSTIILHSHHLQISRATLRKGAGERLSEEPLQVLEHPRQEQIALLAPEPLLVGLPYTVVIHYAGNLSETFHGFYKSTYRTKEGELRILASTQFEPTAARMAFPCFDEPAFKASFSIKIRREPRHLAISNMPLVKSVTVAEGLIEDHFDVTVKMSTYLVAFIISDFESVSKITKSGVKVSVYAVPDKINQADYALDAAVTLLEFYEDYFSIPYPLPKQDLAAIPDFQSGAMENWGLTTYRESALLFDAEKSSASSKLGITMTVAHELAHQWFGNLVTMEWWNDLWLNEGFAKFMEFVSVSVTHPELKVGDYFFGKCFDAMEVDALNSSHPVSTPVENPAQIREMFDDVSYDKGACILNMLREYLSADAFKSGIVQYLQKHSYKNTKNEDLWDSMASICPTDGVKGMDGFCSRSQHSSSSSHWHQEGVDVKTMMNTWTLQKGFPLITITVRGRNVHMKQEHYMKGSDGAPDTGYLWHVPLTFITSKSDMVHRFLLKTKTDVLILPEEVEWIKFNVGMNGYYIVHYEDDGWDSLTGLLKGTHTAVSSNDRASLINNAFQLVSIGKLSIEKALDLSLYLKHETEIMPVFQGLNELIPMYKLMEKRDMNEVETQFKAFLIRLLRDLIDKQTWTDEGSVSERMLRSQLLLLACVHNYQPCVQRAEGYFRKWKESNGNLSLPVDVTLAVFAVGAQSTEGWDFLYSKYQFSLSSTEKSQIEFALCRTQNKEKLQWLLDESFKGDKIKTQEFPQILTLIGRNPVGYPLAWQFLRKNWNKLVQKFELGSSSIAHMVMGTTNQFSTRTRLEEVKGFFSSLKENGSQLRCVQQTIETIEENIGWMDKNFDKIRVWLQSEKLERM
CaV13 ICDI inh: Primary screen for inhibitors of IQ motif and Ca2+-dependent inactivation inhibitor domain binding in CACNA1D, Förster resonance energy transfer in living cells, …. HEK cells, CFP/YFP FRET ICDI-IQ, plate reader, 10 min; percent FRET-ratio fall versus neutral wells. inhibition, % at 12.3 µM. 0.098% of 340,000 active;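 active means mean replicate inhibition of at least 30% and at least 1% of replicates passing that level; inconclusive means only one of the two criteria is met; inactive means neither criterion is met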
Each line names hits and unclear results; the compound was inactive in the other large screens. The list is not random: actives were taken first. Their share in the collection is about 3.2%.

CCc1ccc([C@@H]2CC=C(C(=O)O)CN2S(=O)(=O)c2ccc(C)cc2)cc1	DENV2 CPE inconclusive, Ecoli rRNA inh -23
COc1ccc2c3c([nH]c2c1)[C@H](CO)N(C(=O)Nc1c(C)noc1C)CC31CCN(CC2CC2)CC1	DENV2 CPE 42 (no result: PGC1a acetyl inh, CaV13 ICDI inh)
CC(O)c1nc2ccccc2n1C1CCCCC1 (stereo unspecified)	GSIS activator 63 (no result: DENV2 CPE, Ecoli rRNA inh, ERAP1 inh, CaV13 ICDI inh)
CO[C@H]1CN(C)C(=O)c2cc(NC(=O)c3cnccn3)ccc2OC[C@@H](C)N(C)C[C@H]1C	none (no result: CaV13 ICDI inh)
COc1ccc2c3c(n(C)c2c1)[C@H](CO)N(S(C)(=O)=O)CC31CCN(C(=O)C2CCC2)CC1	none (no result: PGC1a acetyl inh, CaV13 ICDI inh)
CCS(=O)(=O)N1CCC2(CC1)OCCN2S(=O)(=O)c1ccccc1	DENV2 CPE 39 (no result: PGC1a acetyl inh, GSIS activator)
CCOc1ccc(CCNC(=O)COC(=O)c2ccccc2O)cc1OCC	none
C[C@H](NC(=O)c1nc[nH]c1C(=O)N[C@@H](Cc1ccccc1)C(=O)OC(C)(C)C)C(=O)OCc1ccccc1	CaV13 ICDI inh 34.6 (no result: PGC1a acetyl inh, GSIS activator)
O=C(O)CC(CCc1ccccc1)OC1OC(CO)C(O)C(O)C1O (stereo unspecified)	ERAP1 inh 32 (no result: CaV13 ICDI inh)
C[C@@H]1CN([C@@H](C)CO)C(=O)CCCn2nncc2CO[C@@H]1CN(C)CC1CCCCC1	DENV2 CPE 58.9 (no result: CaV13 ICDI inh)
COc1ccc(S(=O)(=O)N2C[C@H](O)COC[C@H]3O[C@H](CC(=O)NCCCN(C)C)CC[C@@H]32)cc1	DENV2 CPE 20.6 (no result: CaV13 ICDI inh)
O=C(C[C@@H]1CC[C@@H]2[C@H](COC[C@@H](O)CN2S(=O)(=O)c2ccc(F)cc2)O1)NCc1ccc(Cl)c(Cl)c1	DENV2 CPE 29.1 (no result: CaV13 ICDI inh)
CCCc1cc(=O)oc2cc(C)cc(OCC(=O)Nc3ccc(S(N)(=O)=O)cc3)c12	GSIS activator 139
CCCCOC(=O)C1CN(c2ccccc2)N=C1C(C)=O (stereo unspecified)	DENV2 CPE inconclusive, Ecoli rRNA inh -32.5
CCc1cccc(OCCN2CCCC2)c1	DENV2 CPE 50
COc1cccc(S(=O)(=O)N(C)C[C@@H]2Oc3cc(C#CCC(C)C)ccc3S(=O)(=O)N([C@H](C)CO)C[C@H]2C)c1	none (no result: CaV13 ICDI inh)
Cn1nc(C(F)(F)F)c2cc(C(=O)Nc3ccc(F)c(Cl)c3)sc21	Ecoli rRNA inh -30
CN1c2ccc(C3=CCCCC3)cc2[C@H]2[C@H](CCN2C(=O)C2CC2)[C@@H]1CO	DENV2 CPE 45.5 (no result: GSIS activator, Ecoli rRNA inh, CaV13 ICDI inh)
C[C@@H]1CCCCO[C@H](CN(C)C(=O)Nc2ccc3c(c2)OCO3)[C@H](C)CN([C@@H](C)CO)C(=O)c2cc(NC(=O)Nc3ccccc3)ccc2O1	DENV2 CPE 23 (no result: CaV13 ICDI inh)
COc1cccc(-c2cnc3c(c2)C(=O)N([C@H](C)CO)C[C@H](C)[C@@H](CN(C)C(C)=O)O3)c1	DENV2 CPE 32 (no result: CaV13 ICDI inh)
COc1ccccc1-c1cc2nc(NCCc3ccncc3)ccn2n1	Ecoli rRNA inh -17 (no result: GSIS activator)
CO[C@H]1CN(C)C(=O)c2cc(NS(=O)(=O)c3c(C)noc3C)ccc2OC[C@H](C)NC[C@@H]1C	none (no result: CaV13 ICDI inh)
Fc1cccc(CN2C[C@@H]3N[C@H](C2)C3c2ccc(-c3cncnc3)cc2)c1 (stereo partly specified)	DENV2 CPE inconclusive (no result: CaV13 ICDI inh)
Cc1csc(NC(=O)CSc2ncc(-c3ccccc3)[nH]2)n1	none (no result: PGC1a acetyl inh)
CO[C@@H](CN(C)Cc1cc(F)ccc1F)[C@H](C)CN([C@@H](C)CO)S(=O)(=O)c1ccc(F)cc1	none (no result: CaV13 ICDI inh)
Fc1ccc(OCc2nc(-c3ccncc3)n[nH]2)cc1	none (no result: PGC1a acetyl inh)
Cc1ccc(-c2cnc3c(c2)C(=O)N([C@@H](C)CO)C[C@@H](C)[C@@H](CN(C)C(=O)c2ccccc2)O3)cc1	none (no result: CaV13 ICDI inh)
O=C(N/N=C/c1c[nH]c2ccc(Br)cc12)C1CC1	Ecoli rRNA inh -33.5
CCc1cccc(C)c1NC(=S)NCC1CCN(c2ccc(OC)cc2)C1 (stereo unspecified)	none
CO[C@@H]1CN(C)C(=O)c2ccc(NC(=O)c3ccccn3)cc2OC[C@@H](C)N(CC2CC2)C[C@H]1C	none (no result: GSIS activator, Ecoli rRNA inh, ERAP1 inh, CaV13 ICDI inh)
COC(=O)COc1cc(OCC(=O)OC)c2c(-c3ccccc3)cc(=O)oc2c1	GSIS activator 64.1 (no result: PGC1a acetyl inh)
COc1ccc(CN(C)C[C@H]2Oc3ccc(NS(=O)(=O)c4cccs4)cc3C(=O)N([C@@H](C)CO)C[C@H]2C)cc1	none (no result: CaV13 ICDI inh)
CC1(C(=O)NS(=O)(=O)c2ccccc2Cl)CCN1C(=O)CC(c1ccccc1)c1ccccc1 (stereo unspecified)	none
CCOC(=O)c1ccc(NC(=O)CN2CCN(c3ccccc3)CC2)cc1	none (no result: GSIS activator, DENV2 CPE, Ecoli rRNA inh, ERAP1 inh)
O=C(NNC(=O)c1ccc(Cl)cc1Cl)c1cnccn1	Ecoli rRNA inh -35 (no result: PGC1a acetyl inh)
CCN(c1ccc(OC)cc1)S(=O)(=O)c1ccc2c(c1)NC(=O)CS2	Ecoli rRNA inh -27.2
C[C@H](CO)N1C[C@H](C)[C@@H](CN(C)Cc2ccc(Oc3ccccc3)cc2)Oc2ccc(NC(=O)Cn3cnnn3)cc2CC1=O	DENV2 CPE 105 (no result: CaV13 ICDI inh)
CC1=NN(c2ccccc2)C(=O)/C1=C\C=C\c1ccccc1	none (no result: GSIS activator)
CN(C)CC(=O)Nc1ccc2c(c1)[C@@H]1C[C@@H](CC(=O)NCc3ccc(Cl)cc3)O[C@H](CO)[C@@H]1O2	none (no result: CaV13 ICDI inh)
C[C@@H]1CCCCO[C@@H](CN(C)Cc2ccc(Cl)c(Cl)c2)[C@@H](C)CN([C@H](C)CO)C(=O)c2cc(NS(=O)(=O)c3ccc(F)cc3)ccc2O1	none (no result: CaV13 ICDI inh)
CCCCNc1ccc2c(c1)OC[C@@H](Cc1ccccc1)NS2(=O)=O	Ecoli rRNA inh -28 (no result: PGC1a acetyl inh)
O=C(Nc1ccc(-c2nc3ccccc3o2)cc1)c1ccc2c(c1)OCO2	none
O=C(Nc1cccc(Cl)c1)N1C[C@@H]2[C@H](c3ccccc31)[C@H](CO)N2C(=O)c1cccnc1	Ecoli rRNA inh -20 (no result: DENV2 CPE, ERAP1 inh, CaV13 ICDI inh)
COc1ccc(-c2csc3nc(-c4ccc(C)cc4)oc(=O)c23)cc1OC	none (no result: PGC1a acetyl inh)
C[C@@H]1CCCCO[C@H](CN(C)Cc2ccccc2)[C@H](C)CN([C@@H](C)CO)C(=O)c2cc(NC(=O)Nc3ccc(F)cc3)ccc2O1	none (no result: CaV13 ICDI inh)
C[C@H](CO)N1C[C@H](C)[C@H](CN(C)Cc2ccc3c(c2)OCO3)Oc2ccc(NC(=O)CCCCCC(=O)Nc3ccccc3N)cc2C1=O	none (no result: CaV13 ICDI inh)
COc1ccccc1N1CCN(C(=O)c2oc3ccc(F)cc3c2C)CC1	Ecoli rRNA inh -36.4 (no result: PGC1a acetyl inh)
CCCC#Cc1cnc2c(c1)C(=O)N([C@H](C)CO)C[C@@H](C)[C@@H](CN(C)C(=O)NC1CCCC1)O2	DENV2 CPE 45 (no result: CaV13 ICDI inh)
Cc1cc(C)cc(C(=O)NC(CC(N)=O)c2ccc(N3CCC(Cc4ccccc4)CC3)c([N+](=O)[O-])c2)c1 (stereo unspecified)	DENV2 CPE 123.1 (no result: PGC1a acetyl inh)
C[C@H]1CN([C@@H](C)CO)C(=O)c2cc(C#CCC3CCCC3)cnc2O[C@@H]1CN(C)C(=O)c1cnccn1	none (no result: CaV13 ICDI inh)
CCCn1nc(NC(=O)c2ccco2)c2cc3ccccc3nc21	GSIS activator 45 (no result: PGC1a acetyl inh, DENV2 CPE, Ecoli rRNA inh, ERAP1 inh)
COc1ccc(C(=O)c2[nH]c(N)c(C(=O)NCCc3c[nH]c4ccccc34)c2-c2ccc(Cl)cc2)cc1	none (no result: PGC1a acetyl inh)
C[C@@H]1CN([C@H](C)CO)C(=O)Cc2cc(NC(=O)Cn3cnnn3)ccc2O[C@H]1CN(C)Cc1ccc2c(c1)OCO2	none (no result: CaV13 ICDI inh)
COc1cccc(NC(=O)CN(C)CC(=O)Nc2ccc(Br)cc2)c1	Ecoli rRNA inh -34 (no result: PGC1a acetyl inh)
C[C@@H](NC(=O)[C@H]1[C@H](CO)[C@H]2Cn3c(cccc3=O)[C@H]2N1CC1CC1)c1ccccc1	none (no result: PGC1a acetyl inh, CaV13 ICDI inh)
